According to PubChem BioAssay (NCATS):
“And” between values parts separate entries of the source, which are not always exact repeats. Identical values can stand only once. Results filed as inconclusive are left out. A call without a number means that no potency is given here. The source made the active and inactive calls. Unless noted, calls follow the shape of the dose curve; as a rule, active = well fitted curve in the direction sought with a large enough effect; inconclusive = small, poorly fitted or top-dose-only effect, or another doubt; inactive = no such curve, though single readings can be large; an effect the other way counts as inactive or inconclusive.

Key:
[1] = target: phosphoglycerate mutase (Leishmania major) (UniProt Q4Q090); experiment: qHTS Validation Assay to Find Inhibitors of Phosphoglycerate Mutase (AID 504548); also: series mostly up to about 58 µM
Summary of the method: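 Luminescent end-point read-out via Kinase-GloPlus after a 10-minute development. Reaction: 1.25nM Leishmania major PGAM with substrate and compound, 45 minutes at room temperature in TEA buffer (pH 7.6) with MgCl2 and Tween-20.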

[2] = target: Ubiquitin carboxyl-terminal hydrolase 1 (Homo sapiens) (UniProt O94782); experiment: Inhibitors of USP1/UAF1: Pilot qHTS (AID 504865);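 also: rhodamine fluorescence freed from ubiquitin-rhodamine substrate followed over time; top concentration of the series differs between compounds; nearly all actives have a fitted effect of over 35% in size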
Summary of the method: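 USP1/UAF1 complex at 1 nM preincubated 15 min at room temperature with compound, then Ub-Rho substrate added at 150 nM final. Fluorescence (480/540 nm) read kinetically in 50 mM HEPES pH 7.8, 0.5 mM EDTA, 1 mM TCEP, 0.1 mg/ml BSA, 0.01% Tween-20.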

[3] = target: Estrogen receptor (Homo sapiens) (UniProt P03372); experiment: qHTS assay for small molecule antagonists of estrogen receptor alpha signaling (AID 588513; active = well fitted curve in the direction sought with a large enough effect in the signal ratio, with a control signal flat, not every such curve was filed as active; the % refers to the signal ratio)
Summary of the method: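 ER-alpha-UAS-bla GripTite HEK 293 cells in 2% charcoal/dextran-treated FBS medium; compounds titrated (1:2, duplicate), then stimulated with 0.5 nM 17-beta-estradiol for 18 h at 37C. CCF4 beta-lactamase fluorescence; Hill-fit IC50 and efficacy.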

[4] = target: Estrogen receptor (Homo sapiens) (UniProt P03372); experiment: qHTS assay for small molecule agonists of estrogen receptor alpha signaling (AID 588514; calls by dose curve; also: nearly all actives have a fitted effect of over 70% in size; also: potency is read from the fitted curve at half-maximal effect)
Summary of the method: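 ER-alpha-UAS-bla GripTite HEK293 cells, 5000/well in 2% charcoal/dextran-stripped FBS medium, treated with compound titrations 18 h at 37 C. CCF4 beta-lactamase read by fluorescence after 2 h RT; normalised to 20 nM 17-beta-estradiol (100%) and DMSO (0%), Hill fit for EC50 and efficacy.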

[5] = target: Glucocorticoid receptor (Homo sapiens) (UniProt P04150); experiment: qHTS assay for small molecule agonists of glucocorticoid receptor signaling (AID 588532; active = well fitted curve in the direction sought with a large enough effect in the signal ratio, with a control signal flat; the % refers to the signal ratio); settings: HeLa MMTV-bla, beta-lactamase ratio, agonist, 18 h; activation: stronger effect = higher value, percent of dexamethasone control, DMSO zero
Summary of the method: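 Agonist-mode qHTS: GRE-driven beta-lactamase in HeLa cells exposed 18 h to titrated compounds (up to 92 uM), then CCF4 ratio read after 2 h at RT; Hill-fitted EC50, efficacy relative to 0.1 uM dexamethasone.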

[6] = target: Glucocorticoid receptor (Homo sapiens) (UniProt P04150); experiment: qHTS assay for small molecule antagonists of glucocorticoid receptor signaling (AID 588533; active = well fitted inhibition curve with a large enough effect in the signal ratio, with a control signal flat, not every such curve was filed as active; the % refers to the signal ratio;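 also: cells stimulated with 2 nM dexamethasone as agonist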; also: potency is read from the fitted curve at half-maximal effect)
Summary of the method: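 Antagonist-mode qHTS: compound titrations added to GRE-bla HeLa cells, then dexamethasone 2 nM final; 18 h, 37 C. CCF4 FRET fluorescence normalized to dexamethasone and DMSO; IC50 from Hill fit.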

[7] = target: Vitamin D3 receptor (Homo sapiens) (UniProt P11473); experiment: qHTS assay for small molecule agonists of vitamin D receptor signaling (AID 588543; calls by dose curve)
Summary of the method: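 VDR-UAS-bla HEK293T cells, 2000/well, 2% charcoal-stripped FBS; compound titration 16 h at 37 C; CCF4 beta-lactamase ratio read. Normalized to 50 nM 1-alpha,25-dihydroxyvitamin D3 (100%) and DMSO; Hill fit gives EC50, efficacy.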

[8] = qHTS assay for small molecule agonists of retinoid X receptor alpha signaling (AID 588544); settings: HEK293T RXRa-UAS-bla, beta-lactamase reporter, 18 h; 530 nm emission
[9] = target: Thyroid hormone receptor beta (Homo sapiens) (UniProt P10828); experiment: qHTS assay for small molecule agonists of thyroid hormone receptor beta signaling (AID 588545; calls by dose curve; also: potency is read from the fitted curve at half-maximal effect)
Summary of the method: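 Beta-lactamase reporter activity under TR response element control is measured in HEK 293 cells after 18 hrs compound exposure. Signal is ratiometric CCF4 fluorescence, 460/530 nm.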

[10] = qHTS for Inhibitors of ATXN expression: Validation (AID 588378); also: nearly all actives have a fitted effect of over 75% in size; also: potency is read from the fitted curve at half-maximal effect
Summary of the method: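 HEK293 cells carrying ATXN2-firefly luciferase reporter, treated with compound 24 h at 37 °C. Viability read first by CellTiter-Fluor (405/525 nm), then reporter expression by Bright-Glo luminescence; controls were a known ATXN2 expression inhibitor and a luciferase inhibitor.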

[11] = target: DNA dC->dU-editing enzyme APOBEC-3G (Homo sapiens) (UniProt Q9HC16); experiment: qHTS for inhibitors of Vif-A3G interactions: Validation (AID 588379)
Summary of the method: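 HeLa cells stably expressing Vif and A3G-eYFP, 700 cells/well, incubated overnight at 37 deg C, then exposed to compound overnight at 37 deg C. Inhibition of Vif-mediated degradation read as increased yellow fluorescence (Ex 488/Em 500-530) by laser-scanning cytometry.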

[12] = target: Androgen receptor (Homo sapiens) (UniProt P10275); experiment: qHTS assay for small molecule agonists of androgen receptor signaling (AID 588515; active = well fitted curve in the direction sought with a large enough effect in the signal ratio, with a control signal flat; the % refers to the signal ratio; also: potency is read from the fitted curve at half-maximal effect); settings: AR-UAS-bla HEK293, beta-lactamase ratio, agonist 16 h; activation: stronger effect = higher value
Summary of the method: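 EC50 and efficacy came from Hill fits of titrations (up to 92 uM) normalized to 30 nM R1881 as 100% and DMSO as 0%. Compound exposure was 16 h at 37 C on AR-UAS-bla HEK293 cells, with a 405/460/530 nm CCF4 fluorescence read.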

[13] = target: Peroxisome proliferator-activated receptor gamma (Homo sapiens) (UniProt P37231); experiment: qHTS assay for small molecule antagonists of peroxisome proliferator-activated receptor gamma signaling (AID 588537; active = well fitted inhibition curve with a large enough effect in the signal ratio, with a control signal flat, not every such curve was filed as active; the % refers to the signal ratio;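 also: reporter cells co-stimulated with 50 nM rosiglitazone agonist during compound treatment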)
Summary of the method: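 Antagonist mode, beta-lactamase reporter in HEK293; charcoal/dextran FBS 1%; 3000 cells/well, 37 C 6-6.5 h; cpd titration + rosiglitazone 50 nM final, 16 h 37 C; CCF4, 2 h RT; 460/530 nm; Hill fit → IC50, efficacy.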

[14] = target: Bile acid receptor (Homo sapiens) (UniProt Q96RI1); experiment: qHTS assay for small molecule antagonists of farnesoid X receptor signaling (AID 588526; calls by dose curve)
Summary of the method: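 Beta-lactamase reporter antagonist mode: HEK293T FXR-UAS-bla cells, titrated compound, CDCA stimulation, 16 h 37 C, CCF4 dye 2 h RT. Data normalized to CDCA 50 uM and DMSO; Hill-fit IC50.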

[15] = qHTS assay for small molecule antagonists of peroxisome proliferator-activated receptor delta signaling (AID 588535; active = well fitted inhibition curve with a large enough effect in the signal ratio, with a control signal flat, not every such curve was filed as active; the % refers to the signal ratio;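 as to max response: cells co-treated with a PPAR-delta agonist as stimulator during compound exposure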); settings: HEK293T PPARd-UAS-bla, beta-lactamase FRET ratio, 18 h; 460 nm channel
Summary of the method: (§1)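 HEK293T PPAR-delta-UAS-bla cells, 4000/well, 2% charcoal/dextran FBS; 5 h 37 C; cpd titration; 18 h 37 C; CCF4 2 h RT; FI 460/530 nm; Hill fit → IC50, efficacy.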

[16] = target: Peroxisome proliferator-activated receptor delta (Homo sapiens) (UniProt Q03181); experiment: as above
Summary of the method: as §1

[17] = target: Peroxisome proliferator-activated receptor gamma (Homo sapiens) (UniProt P37231); experiment: qHTS assay for small molecule agonists of peroxisome proliferator-activated receptor gamma signaling (AID 588536; active = well fitted curve in the direction sought with a large enough effect in the signal ratio, with a control signal flat, not every such curve was filed as active; the % refers to the signal ratio)
Summary of the method: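 Test agents, titrated, stimulated HEK293 UAS-bla cells overnight (16 h, 37 C). Substrate CCF4 was then added for two hours at room temperature before fluorescence reading.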

[18] = qHTS for Inhibitors of ATXN expression: Validation of Cytotoxic Assay (AID 588349)
Summary of the method: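 HEK293 cells treated with titrated compound for 72 hr at 37 degrees C; viability read as intracellular ATP by CellTiter Glo luminescence.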

[19] = target: Vitamin D3 receptor (Homo sapiens) (UniProt P11473); experiment: qHTS assay for small molecule antagonists of vitamin D receptor signaling (AID 588541; calls by dose curve;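 also: receptor activated by calcitriol during compound treatment; series mostly up to about 77 µM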)
Summary of the method: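 Antagonist-mode beta-lactamase reporter assay: HEK293T VDR-UAS-bla cells were exposed to titrated compound alongside 1-alpha,25-dihydroxyvitamin D3 at 3 nM final for 16 h. Values were normalized to the 50 nM agonist control and DMSO basal, with IC50 and efficacy from Hill equation fits.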

Sequence of DNA dC->dU-editing enzyme APOBEC-3G (Homo sapiens) (Q9HC16 whole entry, looked up): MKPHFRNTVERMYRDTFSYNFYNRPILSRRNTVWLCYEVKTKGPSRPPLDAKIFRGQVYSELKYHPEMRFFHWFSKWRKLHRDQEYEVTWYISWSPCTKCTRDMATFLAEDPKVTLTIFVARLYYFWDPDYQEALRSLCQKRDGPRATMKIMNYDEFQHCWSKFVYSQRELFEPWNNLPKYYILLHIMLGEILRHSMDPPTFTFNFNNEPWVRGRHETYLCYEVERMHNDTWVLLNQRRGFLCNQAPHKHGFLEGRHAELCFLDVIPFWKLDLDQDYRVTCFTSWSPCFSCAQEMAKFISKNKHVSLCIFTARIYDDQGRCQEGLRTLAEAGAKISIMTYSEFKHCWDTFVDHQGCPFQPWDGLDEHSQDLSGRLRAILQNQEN
Sequence of Vitamin D3 receptor (Homo sapiens) (P11473 whole entry, looked up): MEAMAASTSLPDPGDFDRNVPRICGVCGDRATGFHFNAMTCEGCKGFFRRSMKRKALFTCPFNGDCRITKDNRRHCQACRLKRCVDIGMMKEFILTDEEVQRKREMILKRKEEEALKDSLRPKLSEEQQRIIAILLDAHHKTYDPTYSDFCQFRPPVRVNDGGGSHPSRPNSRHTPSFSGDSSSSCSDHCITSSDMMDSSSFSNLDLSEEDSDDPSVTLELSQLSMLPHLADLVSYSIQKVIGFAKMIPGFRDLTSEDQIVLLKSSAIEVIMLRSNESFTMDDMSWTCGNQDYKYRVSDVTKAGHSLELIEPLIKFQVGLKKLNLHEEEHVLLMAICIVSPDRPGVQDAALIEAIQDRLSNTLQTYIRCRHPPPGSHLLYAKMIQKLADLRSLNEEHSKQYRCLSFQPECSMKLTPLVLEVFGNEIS
Sequence of Thyroid hormone receptor beta (Homo sapiens) (P10828 whole entry, looked up): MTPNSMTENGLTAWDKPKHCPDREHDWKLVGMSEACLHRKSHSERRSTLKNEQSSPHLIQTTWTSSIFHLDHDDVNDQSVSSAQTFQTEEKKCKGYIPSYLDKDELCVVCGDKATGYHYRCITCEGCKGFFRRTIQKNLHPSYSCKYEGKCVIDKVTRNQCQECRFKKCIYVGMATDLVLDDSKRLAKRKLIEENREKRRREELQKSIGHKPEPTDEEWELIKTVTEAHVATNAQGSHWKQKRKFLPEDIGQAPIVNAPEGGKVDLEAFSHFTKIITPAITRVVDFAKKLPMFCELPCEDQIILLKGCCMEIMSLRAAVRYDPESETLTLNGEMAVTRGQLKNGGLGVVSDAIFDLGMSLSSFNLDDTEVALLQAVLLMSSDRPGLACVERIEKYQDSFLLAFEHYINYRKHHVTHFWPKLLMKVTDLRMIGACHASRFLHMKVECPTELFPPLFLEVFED
Sequence of Glucocorticoid receptor (Homo sapiens) (P04150 whole entry, looked up): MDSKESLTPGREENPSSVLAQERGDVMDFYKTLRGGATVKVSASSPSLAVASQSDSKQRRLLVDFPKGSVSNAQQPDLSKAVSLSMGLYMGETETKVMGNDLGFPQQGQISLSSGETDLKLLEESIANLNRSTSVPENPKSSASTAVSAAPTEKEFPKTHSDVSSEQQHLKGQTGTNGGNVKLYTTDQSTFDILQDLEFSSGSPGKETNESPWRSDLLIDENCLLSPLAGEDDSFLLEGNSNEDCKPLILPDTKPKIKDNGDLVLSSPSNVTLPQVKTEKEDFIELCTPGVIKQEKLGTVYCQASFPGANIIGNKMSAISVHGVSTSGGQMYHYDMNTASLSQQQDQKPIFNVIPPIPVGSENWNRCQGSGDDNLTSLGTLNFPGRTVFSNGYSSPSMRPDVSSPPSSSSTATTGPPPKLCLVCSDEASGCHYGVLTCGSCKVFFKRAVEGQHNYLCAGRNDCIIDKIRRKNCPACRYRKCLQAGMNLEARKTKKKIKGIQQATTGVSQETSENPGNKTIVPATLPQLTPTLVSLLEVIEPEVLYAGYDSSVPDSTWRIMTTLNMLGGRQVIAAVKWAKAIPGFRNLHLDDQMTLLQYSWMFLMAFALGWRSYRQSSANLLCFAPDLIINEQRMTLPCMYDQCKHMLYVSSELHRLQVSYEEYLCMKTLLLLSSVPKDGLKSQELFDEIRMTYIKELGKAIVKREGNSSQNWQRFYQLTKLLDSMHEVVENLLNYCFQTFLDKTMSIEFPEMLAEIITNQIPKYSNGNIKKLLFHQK
Sequence of Peroxisome proliferator-activated receptor gamma (Homo sapiens) (P37231 whole entry, looked up): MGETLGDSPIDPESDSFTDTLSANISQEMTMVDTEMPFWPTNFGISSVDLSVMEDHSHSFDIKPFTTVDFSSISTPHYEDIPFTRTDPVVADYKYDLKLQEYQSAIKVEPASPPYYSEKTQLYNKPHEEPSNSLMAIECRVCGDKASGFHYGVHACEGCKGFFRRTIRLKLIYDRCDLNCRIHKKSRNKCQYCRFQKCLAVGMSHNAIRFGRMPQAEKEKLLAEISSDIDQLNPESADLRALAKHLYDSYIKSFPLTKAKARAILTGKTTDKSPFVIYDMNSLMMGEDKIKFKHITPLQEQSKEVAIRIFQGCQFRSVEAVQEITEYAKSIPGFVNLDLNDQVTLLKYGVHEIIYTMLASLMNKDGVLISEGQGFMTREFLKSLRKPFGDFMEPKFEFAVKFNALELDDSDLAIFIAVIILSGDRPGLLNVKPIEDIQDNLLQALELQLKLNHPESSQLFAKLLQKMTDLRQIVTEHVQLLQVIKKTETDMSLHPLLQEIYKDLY
Sequence of phosphoglycerate mutase (Leishmania major) (Q4Q090 1-553): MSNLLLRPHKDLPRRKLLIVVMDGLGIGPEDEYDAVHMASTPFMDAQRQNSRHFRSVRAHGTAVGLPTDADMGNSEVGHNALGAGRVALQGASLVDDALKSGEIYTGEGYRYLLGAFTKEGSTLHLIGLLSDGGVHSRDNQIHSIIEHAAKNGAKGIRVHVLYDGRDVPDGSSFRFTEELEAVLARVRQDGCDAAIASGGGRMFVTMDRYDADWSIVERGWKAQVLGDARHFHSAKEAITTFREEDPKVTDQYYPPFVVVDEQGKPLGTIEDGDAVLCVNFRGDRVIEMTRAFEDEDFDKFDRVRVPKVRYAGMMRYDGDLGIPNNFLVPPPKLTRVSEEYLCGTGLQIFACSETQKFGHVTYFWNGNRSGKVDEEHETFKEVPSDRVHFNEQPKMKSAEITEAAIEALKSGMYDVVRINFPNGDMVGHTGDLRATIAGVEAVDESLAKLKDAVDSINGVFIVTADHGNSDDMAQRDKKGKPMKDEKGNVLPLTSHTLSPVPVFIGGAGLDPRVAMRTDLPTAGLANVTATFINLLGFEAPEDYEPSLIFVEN
Sequence of Ubiquitin carboxyl-terminal hydrolase 1 (Homo sapiens) (O94782 whole entry, looked up): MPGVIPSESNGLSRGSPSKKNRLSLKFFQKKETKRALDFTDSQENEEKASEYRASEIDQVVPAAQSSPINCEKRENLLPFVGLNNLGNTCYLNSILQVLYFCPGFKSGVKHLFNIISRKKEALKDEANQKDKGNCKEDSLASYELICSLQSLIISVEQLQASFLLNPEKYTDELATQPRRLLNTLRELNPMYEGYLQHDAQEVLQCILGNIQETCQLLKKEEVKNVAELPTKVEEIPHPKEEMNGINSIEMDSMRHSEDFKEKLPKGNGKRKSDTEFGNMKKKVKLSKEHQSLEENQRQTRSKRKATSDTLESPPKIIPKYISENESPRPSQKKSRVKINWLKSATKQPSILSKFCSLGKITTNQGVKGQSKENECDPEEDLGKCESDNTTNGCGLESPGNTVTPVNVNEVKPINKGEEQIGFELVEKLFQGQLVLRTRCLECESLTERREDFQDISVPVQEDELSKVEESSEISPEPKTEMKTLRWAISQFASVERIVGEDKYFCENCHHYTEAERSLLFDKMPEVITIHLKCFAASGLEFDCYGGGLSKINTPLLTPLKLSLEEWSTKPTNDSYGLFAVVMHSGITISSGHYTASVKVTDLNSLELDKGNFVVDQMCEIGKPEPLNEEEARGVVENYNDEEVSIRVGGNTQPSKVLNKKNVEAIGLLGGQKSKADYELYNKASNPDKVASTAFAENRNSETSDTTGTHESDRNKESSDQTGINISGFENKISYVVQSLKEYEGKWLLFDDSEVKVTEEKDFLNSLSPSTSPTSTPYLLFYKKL
Sequence of Estrogen receptor (Homo sapiens) (P03372 whole entry, looked up): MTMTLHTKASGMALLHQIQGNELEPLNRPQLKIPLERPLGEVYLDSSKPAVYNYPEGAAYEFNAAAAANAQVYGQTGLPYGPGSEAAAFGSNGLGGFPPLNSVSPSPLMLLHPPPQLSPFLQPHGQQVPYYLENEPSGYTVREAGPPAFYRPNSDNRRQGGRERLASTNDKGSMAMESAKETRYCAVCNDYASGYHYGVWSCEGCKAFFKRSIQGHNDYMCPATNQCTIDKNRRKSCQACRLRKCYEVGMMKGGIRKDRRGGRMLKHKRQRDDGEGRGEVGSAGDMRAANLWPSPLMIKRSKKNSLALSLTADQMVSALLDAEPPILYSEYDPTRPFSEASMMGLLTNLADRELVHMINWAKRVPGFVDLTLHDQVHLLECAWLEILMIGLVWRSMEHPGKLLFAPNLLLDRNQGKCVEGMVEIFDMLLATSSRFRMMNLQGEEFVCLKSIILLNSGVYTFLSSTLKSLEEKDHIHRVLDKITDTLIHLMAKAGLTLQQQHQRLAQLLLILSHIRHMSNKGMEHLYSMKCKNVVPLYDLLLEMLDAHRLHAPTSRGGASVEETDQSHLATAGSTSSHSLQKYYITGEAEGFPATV
Sequence of Peroxisome proliferator-activated receptor delta (Homo sapiens) (Q03181 whole entry, looked up): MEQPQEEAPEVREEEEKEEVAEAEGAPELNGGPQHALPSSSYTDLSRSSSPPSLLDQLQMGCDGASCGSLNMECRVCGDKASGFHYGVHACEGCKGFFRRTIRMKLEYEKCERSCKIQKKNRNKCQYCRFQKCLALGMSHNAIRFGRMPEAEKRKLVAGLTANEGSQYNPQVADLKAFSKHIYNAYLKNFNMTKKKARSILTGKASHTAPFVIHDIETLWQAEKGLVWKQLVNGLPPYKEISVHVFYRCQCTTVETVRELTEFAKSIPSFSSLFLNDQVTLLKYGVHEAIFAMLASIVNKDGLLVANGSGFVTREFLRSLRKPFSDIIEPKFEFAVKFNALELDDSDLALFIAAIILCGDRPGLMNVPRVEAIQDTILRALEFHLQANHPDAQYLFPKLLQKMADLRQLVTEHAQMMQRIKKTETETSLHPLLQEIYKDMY

Nc1ncn([C@@H]2O[C@H](CO)[C@@H](O)[C@H]2O)c(=O)n1
outcome [1]: inactive
Potency [2]: inactive
outcome [3]: inactive
Potency [4]: inactive
activation [5]: -7.09% (inactive) and -13.7% (inactive)
Potency [6]: 7.94 µM (active) and 5.62 µM (active)
outcome [7]: inactive
max response [8]: -23.8%
Potency [9]: inactive

COc1cc(C(=O)OCCCN2CCCN(CCCOC(=O)c3cc(OC)c(OC)c(OC)c3)CC2)cc(OC)c1OC
outcome [1]: inactive
Potency [2]: inactive
Potency [10]: inactive
outcome [11]: inactive

CN/C(=C\[N+](=O)[O-])NCCSCc1ccc(CN(C)C)o1
outcome [1]: inactive
Potency [2]: inactive
Potency [10]: inactive
outcome [11]: inactive

Cc1ccc(=O)n(-c2ccccc2)c1
outcome [1]: inactive
Potency [2]: inactive
Potency [10]: inactive
outcome [11]: inactive

Nc1nc(N)c2nc(-c3ccccc3)c(N)nc2n1
outcome [1]: inactive
Potency [2]: inactive
Potency [10]: inactive
outcome [3]: inactive
Potency [4]: 35.5 µM (active)
Potency [12]: 44.7 µM (active)
outcome [13]: inactive
Potency [9]: 22.4 µM (active)

CC1=C(C)C(=O)C(CCCCC#CCCCC#CCO)=C(C)C1=O
outcome [1]: inactive
Potency [10]: 20 µM (active)

CCCN1C[C@H](CSC)C[C@@H]2c3cccc4[nH]cc(c34)C[C@H]21
outcome [1]: inactive
Potency [2]: inactive
Potency [10]: inactive
outcome [11]: inactive

CCCOc1ccccc1-c1nc2n[nH]nc2c(=O)[nH]1
outcome [1]: inactive
Potency [2]: inactive
Potency [10]: inactive
outcome [11]: inactive

NC(=Nc1ccccc1)Nc1ccccc1
Potency [2]: inactive
Potency [4]: inactive
outcome [14]: inactive
Potency [6]: inactive
max response [15]: 0.0144% and 57.9%
outcome [16]: inactive
outcome [17]: inactive
outcome [13]: inactive
max response [8]: 3.91%
Potency [9]: inactive

COC(=O)[C@H]1[C@H]2C[C@@H]3c4[nH]c5cc(OC)ccc5c4CCN3C[C@H]2C[C@@H](OC(=O)c2cc(OC)c(OC)c(OC)c2)[C@@H]1OC
outcome [1]: inactive
Potency [10]: inactive
activation [5]: 4.47% (inactive)
Potency [6]: inactive
Potency [9]: inactive

O=C1NCN(c2ccccc2)C12CCN(CCCC(c1ccc(F)cc1)c1ccc(F)cc1)CC2
outcome [1]: inactive
Potency [10]: inactive

CCN(CC)CC(=O)Nc1c(C)cccc1C
outcome [1]: inactive
Potency [18]: inactive
Potency [10]: inactive

O=C(O)CCCCCCCC(=O)O
outcome [1]: inactive
Potency [2]: inactive
Potency [10]: inactive
outcome [17]: inactive
outcome [13]: inactive
outcome [19]: inactive
outcome [7]: inactive
max response [8]: -21.3%
Potency [9]: inactive
